PubChem BioAssay (EPA / NIEHS)
Active and inactive are the calls of the source. The calls were made as follows: active = hit-call score of the fitted dose curve at least 0.9, where 1 is the maximum; inactive = score below 0.9.

What was measured:
[1] = ATG_CRE_CIS: Attagene CIS-FACTORIAL HepG2 Assay for human cAMP Responsive Element (CRE) binding protein 3 (AID 2282926); details: HepG2 CRE cis-reporter, Attagene multiplexed mRNA; actives raise or lower the signal
Summary of the method: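 Endogenous transcription factor activity read via CRE-regulated reporter transcripts in transfected HepG2 cells. After 24 h exposure, RNA was reverse-transcribed, amplified, fluorescently labelled and sized by capillary electrophoresis; gain or loss fitted against DMSO.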

[2] = target: CCAAT/enhancer-binding protein beta (Homo sapiens) (UniProt P17676); experiment: ATG_C_EBP_CIS: Attagene CIS-FACTORIAL HepG2 Assay for human CCAAT/Enhancer Binding Protein (C/EBP) beta (AID 2282927); details: HepG2 Attagene cis-factorial transcription factor reporter; actives raise or lower the signal
Chain of CCAAT/enhancer-binding protein beta (Homo sapiens) (P17676 whole entry, looked up): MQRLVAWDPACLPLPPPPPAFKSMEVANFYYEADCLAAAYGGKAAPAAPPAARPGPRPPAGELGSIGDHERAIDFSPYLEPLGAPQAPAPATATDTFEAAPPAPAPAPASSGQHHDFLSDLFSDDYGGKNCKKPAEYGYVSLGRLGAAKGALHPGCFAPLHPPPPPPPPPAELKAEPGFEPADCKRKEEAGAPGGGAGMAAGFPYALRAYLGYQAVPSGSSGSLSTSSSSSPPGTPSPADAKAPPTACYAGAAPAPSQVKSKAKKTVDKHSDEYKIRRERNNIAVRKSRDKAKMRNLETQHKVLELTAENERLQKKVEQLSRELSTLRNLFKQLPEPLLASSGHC
Summary of the method: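 Following a 24 h incubation with test chemical, transfected HepG2 cells yielded RNA whose reporter transcripts were quantified by RT-PCR and fluorescent capillary electrophoresis, with DMSO serving as baseline for bidirectional fitting.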

[3] = ATG_CMV_CIS: Attagene CIS-FACTORIAL HepG2 Assay for human CMV (Internal Marker) (AID 2282928); details: HepG2 CMV promoter reporter, transcription factor profiling; actives raise or lower the signal;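 also: endpoint acts as a background internal control marker rather than a target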
Summary of the method: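 Readout: fluorescent reporter cDNA fragments separated by capillary electrophoresis after RT-PCR and HpaI cut. Cells: HepG2 carrying transfected cis-promoter reporter constructs, dosed 24 h. Endpoint serves as background internal-marker control, fit bidirectionally versus DMSO.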

[4] = ATG_DR4_LXR_CIS: Attagene CIS-FACTORIAL HepG2 Assay for human Liver X Receptor (LXR), DR4 submotif (AID 2282929); details: HepG2 Attagene DR4 cis-reporter, mRNA transcription; actives raise or lower the signal
Summary of the method: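 Total RNA from 24 h-treated, MRTU-transfected HepG2 cells underwent reverse transcription, PCR, fluorescent primer extension and restriction digestion before capillary electrophoresis. Both increases and decreases in reporter signal were fitted against DMSO.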

[5] = target: Aryl hydrocarbon receptor (Homo sapiens) (UniProt P35869); experiment: ATG_Ahr_CIS: Attagene CIS-FACTORIAL HepG2 Assay for human Aryl Hydrocarbon Receptor (Ahr) (AID 2282930); details: HepG2 AhR cis-factorial reporter transcription; actives raise or lower the signal
Chain of Aryl hydrocarbon receptor (Homo sapiens) (P35869 whole entry, looked up): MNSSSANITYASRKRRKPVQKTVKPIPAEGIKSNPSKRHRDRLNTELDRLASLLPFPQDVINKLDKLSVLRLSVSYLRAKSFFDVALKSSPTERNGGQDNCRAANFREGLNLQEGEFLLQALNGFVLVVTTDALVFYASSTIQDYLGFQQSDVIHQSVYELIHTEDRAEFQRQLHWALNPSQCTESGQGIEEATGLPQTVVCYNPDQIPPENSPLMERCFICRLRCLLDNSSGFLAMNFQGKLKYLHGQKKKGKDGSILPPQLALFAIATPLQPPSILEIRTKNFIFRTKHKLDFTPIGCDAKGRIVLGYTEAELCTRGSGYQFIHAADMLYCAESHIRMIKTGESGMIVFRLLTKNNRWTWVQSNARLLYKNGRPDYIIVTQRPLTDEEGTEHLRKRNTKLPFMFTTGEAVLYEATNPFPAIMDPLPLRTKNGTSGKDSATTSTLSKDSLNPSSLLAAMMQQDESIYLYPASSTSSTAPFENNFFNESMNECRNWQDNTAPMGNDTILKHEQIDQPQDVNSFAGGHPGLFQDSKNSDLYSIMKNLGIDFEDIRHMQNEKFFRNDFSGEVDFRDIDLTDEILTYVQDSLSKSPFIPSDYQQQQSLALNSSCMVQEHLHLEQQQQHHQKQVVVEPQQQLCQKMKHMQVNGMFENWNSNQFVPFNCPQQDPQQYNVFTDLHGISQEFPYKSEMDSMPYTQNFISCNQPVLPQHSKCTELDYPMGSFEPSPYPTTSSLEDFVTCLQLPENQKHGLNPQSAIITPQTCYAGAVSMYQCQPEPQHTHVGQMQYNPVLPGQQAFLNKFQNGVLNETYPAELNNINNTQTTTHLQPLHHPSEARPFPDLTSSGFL
Summary of the method: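 Values derive from bidirectional fitting against DMSO negative control. Underlying signal: cis-element reporter mRNA in transiently transfected HepG2, harvested 24 h post-dose and measured by RT-PCR plus capillary electrophoresis.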

[6] = ATG_AP_1_CIS: Attagene CIS-FACTORIAL HepG2 Assay for human Activator Protein 1 (AP-1) (AID 2282931); details: HepG2 Attagene cis-factorial AP-1 reporter mRNA; actives raise or lower the signal
Summary of the method: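 HepG2, transient cis-reporter transfection; 24 h; readout RT-PCR/CE fluorescence; DMSO baseline, gain and loss fitted.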

[7] = ATG_AP_2_CIS: Attagene CIS-FACTORIAL HepG2 Assay for human Activator Protein 2 (AP-2) (AID 2282932); details: HepG2 AP-2 cis-reporter, Attagene transcription factor profiling; actives raise or lower the signal
Summary of the method: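 Assay in transfected HepG2 with promoter-regulated reporters, 24 h incubation after dosing. Signal is reporter mRNA fluorescence (RT-PCR, capillary electrophoresis), analysed for both increases and decreases relative to DMSO controls.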

[8] = ATG_BRE_CIS: Attagene CIS-FACTORIAL HepG2 Assay for human Bone Morphogenetic Protein (BMP) Response Element (BRE) (AID 2282933); details: HepG2 BMP response element reporter, Attagene transcription factor profiling; actives raise or lower the signal
Summary of the method: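 Endogenous transcription factor activity read in transiently transfected HepG2 cells after 24 h chemical exposure. Bidirectional curve fitting against DMSO; readout is reporter transcript level by RT-PCR with capillary electrophoresis of labelled products.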

[9] = target: Transcription factor E2F1 (Homo sapiens) (UniProt Q01094); experiment: ATG_E2F_CIS: Attagene CIS-FACTORIAL HepG2 Assay for human E2F Transcription Factor 1 (AID 2282935); details: HepG2 Attagene cis-reporter, E2F reporter RNA transcripts; actives raise or lower the signal
Chain of Transcription factor E2F1 (Homo sapiens) (Q01094 whole entry, looked up): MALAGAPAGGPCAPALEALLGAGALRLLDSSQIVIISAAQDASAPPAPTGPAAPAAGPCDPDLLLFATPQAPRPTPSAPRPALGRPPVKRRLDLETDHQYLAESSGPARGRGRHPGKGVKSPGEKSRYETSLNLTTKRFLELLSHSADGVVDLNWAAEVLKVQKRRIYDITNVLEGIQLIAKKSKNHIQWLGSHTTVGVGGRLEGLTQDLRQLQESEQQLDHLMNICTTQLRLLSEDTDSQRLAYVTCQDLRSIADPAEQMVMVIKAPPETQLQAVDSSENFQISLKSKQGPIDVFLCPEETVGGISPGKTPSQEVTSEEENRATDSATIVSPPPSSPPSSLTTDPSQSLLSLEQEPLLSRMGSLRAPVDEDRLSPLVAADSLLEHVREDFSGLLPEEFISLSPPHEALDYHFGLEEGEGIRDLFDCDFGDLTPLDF
Summary of the method: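 In this cis-factorial format, endogenous factor activity drives transfected reporters in HepG2; transcripts collected at 24 h are quantified by fluorescence after RT-PCR and capillary separation.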

[10] = ATG_E_Box_CIS: Attagene CIS-FACTORIAL HepG2 Assay for human Enhancer Box (E-box) (AID 2282936); details: HepG2 E-box cis-reporter transcription, actives raise or lower the signal
Summary of the method: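 Measured 24 h post-dosing in HepG2 cells transfected with multiple cis-regulated reporter units, signal being reporter mRNA induction detected by fluorescent RT-PCR with capillary electrophoresis; gain or loss fitted against DMSO.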

[11] = ATG_M_61_CIS: Attagene CIS-FACTORIAL HepG2 Assay for M61 Transcription Factor (Internal Marker) (AID 2282937); details: HepG2 Attagene CIS-FACTORIAL M61 internal marker reporter; actives raise or lower the signal
Summary of the method: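 Transfect HepG2 with MRTUs; dose 24 h; isolate RNA; reverse-transcribe with DNase I treatment; PCR-amplify, FAM-label and cut with HpaI for 2 h at 37 C; resolve by CE. Bidirectional fitting against DMSO.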

[12] = ATG_EGR_CIS: Attagene CIS-FACTORIAL HepG2 Assay for human Early Growth Response 1 (EGR1) (AID 2282938); details: HepG2 Attagene CIS-FACTORIAL EGR reporter mRNA; actives raise or lower the signal
Summary of the method: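 After a 24 h treatment of transiently transfected HepG2 cells, total RNA was reverse-transcribed and reporter sequences PCR-amplified, labelled and run on capillary electrophoresis. Reporters sit under cis-regulatory promoters sensing endogenous factors.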

[13] = ATG_M_19_CIS: Attagene CIS-FACTORIAL HepG2 Assay for M19 Transcription Factor (Internal Marker) (AID 2282939); details: HepG2 Attagene CIS-FACTORIAL M19 internal marker reporter; actives raise or lower the signal
Summary of the method: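 Internal marker readout, fitted in both directions against DMSO, from HepG2 cells carrying transfected cis-element reporter constructs; RT-PCR and capillary electrophoresis of reporter mRNA after 24 h exposure.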

[14] = ATG_ERE_CIS: Attagene CIS-FACTORIAL HepG2 Assay for Estrogen Response Element (ERE) (AID 2282940); details: HepG2 ERE cis-reporter, Attagene RNA transcript; actives raise or lower the signal
Summary of the method: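 After 24 h compound treatment, RNA from transfected HepG2 cells was reverse-transcribed, reporter cDNA PCR-amplified, FAM-labelled, HpaI-cut and resolved by capillary electrophoresis. ERE-driven cis reporter transcripts reflect endogenous factors; gain or loss scored against DMSO.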

[15] = ATG_Ets_CIS: Attagene CIS-FACTORIAL HepG2 Assay for human Erythroblast Transformation Specific (ETS) (AID 2282941); details: HepG2 ETS cis-reporter transcription, actives raise or lower the signal
Summary of the method: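 RT-PCR/capillary electrophoresis fluorescence read-out of reporter mRNA; HepG2 transient multi-reporter transfection; 24 h compound exposure; gain or loss of signal fitted bidirectionally relative to DMSO.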

[16] = target: Hepatocyte nuclear factor 3-beta (Homo sapiens) (UniProt Q9Y261); experiment: ATG_FoxA2_CIS: Attagene CIS-FACTORIAL HepG2 Assay for human Forkhead box A2 (FOXA2) (AID 2282942); details: HepG2 cis-reporter transcription factor activity, 24 h; actives raise or lower the signal
Chain of Hepatocyte nuclear factor 3-beta (Homo sapiens) (Q9Y261 whole entry, looked up): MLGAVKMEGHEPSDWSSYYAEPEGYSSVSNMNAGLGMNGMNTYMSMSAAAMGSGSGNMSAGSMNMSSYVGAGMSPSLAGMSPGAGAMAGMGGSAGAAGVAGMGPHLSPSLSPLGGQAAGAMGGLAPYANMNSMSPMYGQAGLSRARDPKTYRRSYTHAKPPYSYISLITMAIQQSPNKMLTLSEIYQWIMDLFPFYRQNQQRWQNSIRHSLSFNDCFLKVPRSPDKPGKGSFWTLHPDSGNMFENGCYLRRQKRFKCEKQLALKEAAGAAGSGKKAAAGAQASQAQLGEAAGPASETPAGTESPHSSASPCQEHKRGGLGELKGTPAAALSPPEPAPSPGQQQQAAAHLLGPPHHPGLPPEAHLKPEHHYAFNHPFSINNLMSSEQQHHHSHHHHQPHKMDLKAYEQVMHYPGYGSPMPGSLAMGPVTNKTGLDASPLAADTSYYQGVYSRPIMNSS
Summary of the method: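 24 h dosing of HepG2 bearing cis-reporter constructs; mRNA readout by RT-PCR/CE fluorescence; bidirectional fit, DMSO baseline.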

[17] = ATG_FoxO_CIS: Attagene CIS-FACTORIAL HepG2 Assay for human Forkhead box O (FoxO) (AID 2282943); details: HepG2 Attagene cis-reporter, FoxO element, mRNA; actives raise or lower the signal
Summary of the method: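 Values reflect reporter mRNA induction or loss in HepG2 cells 24 h post-dosing, fitted bidirectionally with DMSO as negative control and baseline. Detection used RT-PCR and fluorescence capillary electrophoresis.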

[18] = ATG_GLI_CIS: Attagene CIS-FACTORIAL HepG2 Assay for human Zinc Finger Protein GLI1 (AID 2282945); details: HepG2, Attagene cis-factorial reporter mRNA, GLI element; actives raise or lower the signal
Summary of the method: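 HepG2 cells transiently transfected with cis-promoter multiplexed reporter units report endogenous transcription factor activity. After 24 h chemical exposure, reporter mRNA was quantified by RT-PCR, 6-FAM labelling, HpaI digestion and capillary electrophoresis, with bidirectional fitting against DMSO.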

[19] = ATG_GATA_CIS: Attagene CIS-FACTORIAL HepG2 Assay for human GATA Binding Protein (AID 2282944); details: HepG2 GATA cis-element reporter, Attagene multiplex mRNA; actives raise or lower the signal
Summary of the method: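 Reporter transcripts from a GATA cis-regulated unit, among multiplexed reporters in transfected HepG2 cells, were measured by RT-PCR with capillary electrophoresis after 24 h dosing. Induction or loss scored relative to DMSO.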

[20] = target: Retinoic acid receptor alpha (Homo sapiens) (UniProt P10276); experiment: ATG_DR5_RAR_CIS: Attagene CIS-FACTORIAL HepG2 Assay for human Retinoic Acid Receptor Alpha (RARE), DR5 submotif (AID 2282934); details: HepG2 Attagene cis-factorial RARE DR5 reporter, mRNA; actives raise or lower the signal;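 also: reporter responds to endogenous RAR alpha beta and gamma in HepG2 not RARA alone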
Chain of Retinoic acid receptor alpha (Homo sapiens) (P10276 whole entry, looked up): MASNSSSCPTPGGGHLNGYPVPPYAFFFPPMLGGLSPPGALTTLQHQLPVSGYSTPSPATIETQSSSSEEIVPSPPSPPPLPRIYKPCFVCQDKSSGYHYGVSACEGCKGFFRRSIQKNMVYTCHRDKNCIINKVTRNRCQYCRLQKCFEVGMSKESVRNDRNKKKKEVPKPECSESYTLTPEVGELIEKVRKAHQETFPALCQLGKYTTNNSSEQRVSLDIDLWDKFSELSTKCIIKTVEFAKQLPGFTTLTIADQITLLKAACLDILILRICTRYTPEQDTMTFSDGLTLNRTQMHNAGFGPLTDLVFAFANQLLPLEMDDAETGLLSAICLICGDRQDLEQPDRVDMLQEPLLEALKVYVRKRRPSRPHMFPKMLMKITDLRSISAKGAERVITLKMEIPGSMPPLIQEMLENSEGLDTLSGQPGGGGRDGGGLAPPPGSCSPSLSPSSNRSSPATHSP
Summary of the method: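 Endpoint fitted in both directions relative to DMSO as negative control. It reflects DR5 cis-element reporter mRNA induction in transiently transfected HepG2 cells, measured 24 h after dosing through RT-PCR and fluorescent capillary electrophoresis.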

Measured: AC50

CCCC(C)C=O (stereo unspecified)
not listed: [19] | [20]
inactive: all other assays above

CCCCCCCCCCCCCCCC(=O)OC[C@H](O)[C@H]1OC(=O)C(O)=C1O
active: [1] 29.3 µM | [2] 67.7 µM | [4] 76.2 µM | [5] 78 µM | [8] 9.68 µM | [16] 159 µM
not listed: [20]
inactive: all other assays above

CC1(C)[C@H](C(=O)OCc2cccc(Oc3ccccc3)c2)[C@@H]1C=C(Cl)Cl
not listed: [16] | [18] | [20]
inactive: all other assays above

CC1=CCC2C(C1)C2(C)C (stereo unspecified)
active: [14] 82 µM
not listed: [20]
inactive: all other assays above

CCCCC(CC)COC(=O)/C=C\C(=O)OCC(CC)CCCC (stereo unspecified)
active: [1] 45 µM | [2] 56.9 µM | [4] 54.7 µM | [6] 52.7 µM | [20] 100 µM
not listed: [9] | [14]
inactive: all other assays above

C=C(C)[C@@H]1CCC2=CC(=O)C[C@@H](C)[C@]2(C)C1
active: [4] 177 µM | [6] 53.4 µM | [8] 116 µM
not listed: [18] | [20]
inactive: all other assays above

Clc1ccc2c(c1)C(N1CCNCC1)=Nc1ccccc1O2
active: [2] 51 µM | [5] 41.1 µM | [12] 26.6 µM
not listed: [20]
inactive: all other assays above

CCCCOCCOCCOCCOCCO
not listed: [20]
inactive: all other assays above

O=[N+]([O-])c1ccc(C=Cc2ccc([N+](=O)[O-])cc2S(=O)(=O)O)c(S(=O)(=O)O)c1
active: [14] 62.3 µM
not listed: [20]
inactive: all other assays above

C=C(C)C(=O)O
not listed: [18] | [20]
inactive: all other assays above

OCCN1CCNCC1
not listed: [20]
inactive: all other assays above

CC(=O)OCCOC(C)=O
not listed: [18] | [20]
inactive: all other assays above

CCCC(=O)C(C)=O
not listed: [20]
inactive: all other assays above

Clc1cccc(Cl)n1
not listed: [19] | [20]
inactive: all other assays above

CN(C)CCCN
not listed: [19] | [20]
inactive: all other assays above
